This is a sample that favours compounds with a hit; in the whole collection about 2.3% have one here.
CHO-K1 Ca antag: M1 antagonist counterscreen hit in parental CHO-K1 cells; ATP-induced calcium, Fluo-8 fluorescence; inhibition, % at 3 µM; 360,000 compounds, 0.6% hits; AID 602250;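 active = inhibition above a per-plate cutoff, the plate's mean sample inhibition plus 3 SD, cut at about 24% in these data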;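 also: 0% = DMSO plus EC80 ATP and 100% = DMSO alone without ATP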
CHO-K1 Ca PAM: M1 PAM counterscreen hit in parental CHO-K1 cells; ATP EC20, Fluo-8 calcium fluorescence; 0% at ATP EC20, 100% at ATP max; activation, % at 3 µM; AID 602247; 360,000 compounds, 0.02% hits;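 active = activation above the run cutoff, the mean activation of all test compounds plus 3 SD, cut at about 40% in these data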;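 also: peak over basal fluorescence ratio in a 140 s read after ATP addition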
M1 ag: activates human CHRM1 receptor; CHO-K1 hM1, Fluo-8 calcium fluorescence, agonist mode; 0% DMSO, 100% acetylcholine EC100; activation, % at 3 µM; 360,000 compounds, 0.33% hits; P11229;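 active = activation above the run's mean compound activation plus 3 SD, cut at about 16% in these data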;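 also: peak over basal fluorescence ratio within a 140 s kinetic read after compound addition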
Target sequence (P11229 whole entry, looked up): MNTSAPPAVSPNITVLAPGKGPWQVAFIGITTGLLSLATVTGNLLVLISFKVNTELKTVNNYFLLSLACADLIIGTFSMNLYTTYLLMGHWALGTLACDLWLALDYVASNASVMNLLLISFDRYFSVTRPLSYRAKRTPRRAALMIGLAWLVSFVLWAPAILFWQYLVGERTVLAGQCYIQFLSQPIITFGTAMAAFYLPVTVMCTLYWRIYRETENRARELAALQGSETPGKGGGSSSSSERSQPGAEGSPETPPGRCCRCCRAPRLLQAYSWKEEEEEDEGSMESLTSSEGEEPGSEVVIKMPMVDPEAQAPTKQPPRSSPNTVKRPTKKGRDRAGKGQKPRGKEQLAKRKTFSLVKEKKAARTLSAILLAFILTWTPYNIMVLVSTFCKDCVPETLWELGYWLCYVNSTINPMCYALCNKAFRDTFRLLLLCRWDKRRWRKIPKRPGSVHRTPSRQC
M1 antag: antagonists of human M1 muscarinic receptor; inhibition, % at 3 µM; CHO-K1 hM1, Fluo-8 calcium fluorescence, ACh EC80 antagonist; 360,000 compounds, 1.3% hits; P11229;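 active = percent inhibition above its own plate's cutoff, namely the mean of that plate's compound wells plus 3 SD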;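 also: peak over basal fluorescence ratio during 140 s after agonist addition; 0% = ACh EC80 plus DMSO and 100% = DMSO alone without agonist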
M1 PAM: human CHRM1 positive allosteric modulation | P11229 | AID 588819 | 360,000 compounds, 0.088% hits | CHO-K1 hM1, Fluo-8 calcium fluorescence, ACh EC20; 0% = ACh EC20, 100% = maximal ACh | activation, % at 3 µM; in the data active = activation above about 19%, passing the limit was not always enough
M1 ag parental: nonselective activator or artifact in parental CHO-K1 cells; Fluo-8 calcium fluorescence; scaled to maximal ATP response, vehicle zero; activation, % at 3 µM; 360,000 compounds, 0.48% hits; AID 602248; in the data active = activation above about 15%;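 also: untransfected CHO-K1 host cells lacking M1 receptor as counterscreen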
An asterisk follows results filed as active; . = no result given.

SMILES	CHO-K1 Ca antag	CHO-K1 Ca PAM	M1 ag	M1 antag	M1 PAM	M1 ag parental
COc1cc(/C=C/C(=O)OCC(=O)c2ccc[nH]2)ccc1O	-2.9	8.9	-0.1	-9.2	11.0	0.8
COC(=O)C1=C(C)OC(N)=C(C#N)C1c1cc2cc(C)ccc2nc1Cl (centres undefined)	17.3	-6.0	23.8*	16.1	-21.1	8.3
Cc1cc(C)cc(N(CCC#N)C(=O)COC(=O)C2CCN(c3ccc(C(F)(F)F)cn3)CC2)c1	5.9	-7.1	-7.0	29.9*	-16.3	-0.8
CC(=O)c1ccccc1OCCCCN1CCCCC1	-13.4	24.9	-9.0	58.5*	-26.4	2.2
O=C(NCc1cccc(Cl)c1)c1ccc(S(=O)(=O)N2CCCCC2)cc1	-4.0	16.4	-3.4	-0.1	-1.8	3.4
CCCN(CCC)C(=O)c1ccc2c(c1)N(CC)C(=O)c1ccccc1S2(=O)=O	-3.7	-9.5	-11.2	42.0*	-32.3	0.2
COc1cc(/C=C(\C#N)C(=O)c2c[nH]c3ccccc23)cc(OC)c1O	14.3	7.4	22.6*	22.9	-6.0	19.4*
COc1cccc(Nc2ccc(-n3ccnc3)nn2)c1	-2.6	14.1	0.6	-8.7	11.2	15.3*
O=C1NC[C@H](CCCCN2C[C@@H](Cc3ccccc3)N(CC3CCCCC3)C(=O)C2=O)N(CCC2CCCCC2)C1=O	-15.9	5.7	.	.	.	26.3*
Cc1ccc(NS(=O)(=O)c2ccc(C(=O)OCC(=O)Nc3cc(C)on3)cc2)cc1	2.1	24.3	27.9*	8.2	6.4	19.4*
COc1ccccc1Oc1ccc2c(c1)C(=O)N(c1cccc3ncccc13)C2=O	24.1*	1.5	9.7	24.6	-7.5	11.0
COc1ccc(C(=O)CSc2nnc(Cn3cnc4ccccc43)o2)cc1	4.2	9.4	-1.1	31.9*	-10.1	8.3
CC(C)[C@H](NC(=O)c1ccc(F)cc1)C(=O)N(C)Cc1cccs1	-5.8	-15.3	-3.3	15.1	-5.6	0.5
Cn1c(=O)n(CC(=O)NCC2CCCO2)c(=O)c2c3c(sc21)COC(C)(C)C3 (centres undefined)	0.0	8.2	-2.6	-3.3	4.7	-0.7
Cc1nn(-c2ccccc2)cc1/C=N/NC(N)=S	-0.2	11.2	4.6	-6.6	30.5*	0.2
O=C(Nc1ccc(Br)c(C(F)(F)F)c1)c1ccccc1	3.0	13.6	-8.3	8.2	-19.2	7.3
COc1ccccc1N1C(=O)CC(Sc2ccccc2N)C1=O (centres undefined)	7.3	-4.4	3.3	-4.9	9.9	2.5
Cc1ccc(NC(=O)/C(C#N)=N/Nc2ccc(C(=O)O)cc2)c(C)c1	3.9	-0.1	3.9	-20.2	23.7*	-0.6
Cc1cc2ncn(C3CC(=O)N(Cc4ccccc4)C3=O)c2cc1C (centres undefined)	-7.8	-8.2	4.8	20.8	-16.7	16.7*
c1ccc(CC2CCN(Cc3ccccn3)CC2)cc1	-13.6	5.5	-6.7	7.9	-6.4	-0.7
COc1ccc(OC)c(C=C2CCc3ccccc3C2=O)c1	-0.6	3.2	-10.8	-0.2	4.3	-0.4
O=C(Nc1ccc(-n2cccn2)cc1)C1CCCCN1Cc1cccc2c1OCO2 (centres undefined)	-9.3	-9.4	-4.9	3.7	-4.8	0.7
COc1ccc(Cl)cc1C1=NOC2(CCC2)C(=O)N1Cc1cccc(C#N)c1	-6.7	14.1	-10.3	-3.4	-1.8	1.1
COc1cc(C(=O)N2CCN(c3ccccc3)CC2)c2ccccc2n1	-9.3	12.6	0.2	-11.7	8.2	-0.4
COc1cccc(COc2cc3ccccc3nc2C)c1	22.0	11.8	-0.9	33.9*	-6.5	5.6
SMILES	CHO-K1 Ca antag	CHO-K1 Ca PAM	M1 ag	M1 antag	M1 PAM	M1 ag parental
CCCN(CCC)S(=O)(=O)c1cccc(-c2csc(C)n2)c1	2.6	9.6	1.2	-21.8	3.2	21.6*
CCN(c1ccc(NC(=O)CSc2ccc3c(c2)OCCO3)cc1)C(C)C	15.8	5.0	-6.9	81.5*	-30.6	1.4
O=C(NC1CCCCC1)c1cc2ccccc2cc1O	-20.9	-7.5	1.3	-25.1	23.6*	-0.8
COc1ccc(CCNc2oc(COc3ccc(Br)cc3)nc2C#N)cc1OC	20.5	-13.8	-4.3	35.9*	-23.9	3.7
Cc1nc(NC(=O)COC(=O)CCc2ccccc2)c(Cl)cc1Cl	-2.5	-8.2	2.4	-13.6	25.0*	-0.6
COc1ccc(N2CCN(C(=O)c3cc(-c4cc(OC)ccc4OC)nc4ccccc34)CC2)cc1	-9.2	-0.1	0.2	23.9	-5.9	7.4
N#CC1=C(N)OC2=C(C(=O)CCC2)C1c1cc2c(cc1Br)OCO2 (centres undefined)	28.5*	-9.5	-8.3	30.2*	-11.2	-0.1
CCCCNc1c([N+](=O)[O-])c(=O)n(C)c2ccccc12	-14.7	26.1	-4.3	7.2	-1.6	0.7
CC1(c2cccc(Br)c2)NC(=O)N(CC(=O)c2ccc3c(c2)OCO3)C1=O (centres undefined)	-2.9	7.0	1.1	-13.2	0.2	2.0
CCCCC(CC)CN=C(N)NC(N)=NCCCCCCN=C(N)NC(N)=NCC(CC)CCCC (centres undefined)	-1.5	13.1	58.0*	88.3*	-25.3	3.2
COc1ccc(NC2=CC(c3cccc(OC)c3)N(c3ccc(OC)cc3)C2=O)cc1 (centres undefined)	36.7*	11.1	9.3	46.9*	-8.5	8.8
CCN(CC(=O)Nc1cc(Cl)ccc1C)C(=O)C1CCN(c2ncnc3sc(C)c(C)c23)CC1	3.9	-11.3	-2.1	37.0*	-19.1	5.2
Oc1ccccc1N1CCN(C(=S)Nc2ccc(SC(F)F)cc2)CC1	-4.9	17.1	2.0	25.5	-6.2	12.8
CCN(c1ccccc1)S(=O)(=O)c1ccc(Cl)c(NC(=O)CN(C)Cc2cccc(F)c2)c1	-13.4	12.9	-2.4	4.6	-3.4	-0.2
S=c1nc[nH]c2c1ncn2C1CCCC1	-14.5	11.4	-2.1	-6.0	15.6	0.9
COc1ccc(C(CNC(=O)CCNS(=O)(=O)c2ccccc2)N2CCOCC2)cc1 (centres undefined)	9.3	-14.4	-4.3	29.8*	-13.0	0.0
O=C(CCNC(=O)c1ccc(Cl)cc1)Nc1ncccc1O	-0.7	-7.0	1.2	-21.4	13.9	0.2
C[C@@H]1CC[C@H]2C(=O)N3[C@@H](CC[C@@H](C)[C@@H]3c3ccc(Br)cc3)C(=O)N2[C@H]1c1ccc(Br)cc1	-8.5	8.2	-5.8	2.0	3.6	0.2
O=C(OCc1nnc(-c2ccccc2)o1)c1cc(S(=O)(=O)N2CCOCC2)ccc1F	-6.4	15.6	-2.8	-14.0	6.6	11.1
COc1ccc([C@H]2N[C@]3(CCCN(Cc4ccc(Br)cc4)C3=O)[C@H]3C(=O)N(C)C(=O)[C@@H]23)cc1	-7.8	22.8	-2.2	-12.4	9.2	0.4
